# Targets with a hit are over-represented here; the source holds about 7,900 in all. About 0.6% of all pairs of compound and target were hits.
# Tests used:
# Experiment in all cases: log2 fold change, soluble protein after heating vs DMSO (PISA); higher = thermal stabilisation; K562 cells, 10 uM, 30 min; active = over 0.2 and 3.5 SD of the protein, either way, in both replicates (recomputed)
# IRAK-1-4 Inhibitor I = compound: C1COCCN1CCN2C3=CC=CC=C3N=C2NC(=O)C4=CC(=CC=C4)[N+](=O)[O-] [IRAK-1-4 Inhibitor I]
# In short: (§1)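 Soluble protein was defined as the supernatant after 21,000xg for 90 min. It came from K562 cells at 2×10^6 cells/mL given 10 μM compound for 30 min, heated in aliquots for 3 min across 48°C-58°C, pooled, and extracted in PBS with 0.5% NP-40 at 4°C, and was quantified by TMTpro 16plex LC-MS/MS with equalised channel sums. Thermal stability against control samples, from duplicates, is reported as log2 fold change.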
# ibrutinib = compound: C=CC(=O)N1CCC[C@@H](n2nc(-c3ccc(Oc4ccccc4)cc3)c3c(N)ncnc32)C1 [ibrutinib]
# In short: as §1
# [1] = compound: CC(=O)c1cnc2ccc(-c3cc(Cl)c(O)c(Cl)c3)nc2c1N[C@H]1CC[C@H](CN(C)C)CC1
# In short: as §1
# ralimetinib = compound: CC(C)(C)Cn1c(N)nc2ccc(-c3[nH]c(C(C)(C)C)nc3-c3ccc(F)cc3)nc21 [ralimetinib]
# In short: as §1
# [2] = compound: CC(C)(O)CC(=O)NCCn1ccc2ncnc(Nc3ccc(Oc4cccc(C(F)(F)F)c4)c(Cl)c3)c21
# In short: as §1
# [3] = compound: CC(C)C1=C2N=C(C=C(N2N=C1)NCC3=CC=CC=C3)NCCCCCCN
# In short: as §1
# [4] = compound: CC(C)C[C@@H](C=O)NC(=O)[C@H](CC(C)C)NC(=O)[C@H](CC(C)C)NC(=O)OCc1ccccc1
# In short: as §1
# pinometostat = compound: CC(C)N(C[C@H]1O[C@@H](n2cnc3c(N)ncnc32)[C@H](O)[C@@H]1O)[C@H]1C[C@@H](CCc2nc3cc(C(C)(C)C)ccc3[nH]2)C1 [pinometostat]
# In short: as §1
# [5] = compound: CC1=C(C(CC(=O)N1)C2=CC=C(C=C2)C(F)(F)F)C(=O)NC3=C(C=C4C(=C3)C=NN4)F
# In short: as §1
# [6] = compound: CC1=C(C2=C(C=C1)C(=O)C3=CC=CC=C3N2CCCN)C
# In short: as §1
# [7] = compound: CC1=C(C=C(C=C1)NC(=O)C2=CC(=CC=C2)C(C)(C)C#N)NC3=CC4=C(C=C3)N=CN(C4=O)C
# In short: as §1
# [8] = compound: CC1=C(C=C(C=C1)NC(=O)C2=CC(=CC=C2)N(C)C)NC(=O)C3=CC=C(C=C3)O
# In short: as §1
# [9] = compound: CC1=CC=C(C=C1)SC2=C3C=C(SC3=CN=C2)C(=O)N
# In short: as §1
# [10] = compound: CC1=NC(=CC=C1)C2=C(N=C(N2)C(C)(C)C)C3=CC4=NC=CN=C4C=C3
# In short: as §1
# Nexturastat A = compound: CCCCN(Cc1ccc(C(=O)NO)cc1)C(=O)Nc1ccccc1 [Nexturastat A]
# In short: as §1
# vemurafenib = compound: CCCS(=O)(=O)Nc1ccc(F)c(C(=O)c2c[nH]c3ncc(-c4ccc(Cl)cc4)cc23)c1F [vemurafenib]
# In short: as §1
# [11] = compound: CCCS(=O)(=O)Nc1ccc(F)c(C(=O)c2c[nH]c3ncc(Cl)cc23)c1F
# In short: as §1
# [12] = compound: CCCc1cc(C)[nH]c(=O)c1CNC(=O)c1cc(-c2ccnc(N3CCN(C)CC3)c2)cc2c1cnn2C(C)C
# In short: as §1
# givinostat = compound: CCN(CC)Cc1ccc2cc(COC(=O)Nc3ccc(C(=O)NO)cc3)ccc2c1 [givinostat]
# In short: as §1
# barasertib = compound: CCN(CCCOc1ccc2c(Nc3cc(CC(=O)Nc4cccc(F)c4)[nH]n3)ncnc2c1)CCOP(=O)(O)O [barasertib]
# In short: as §1
# Chain of UniProt Q16385 (Q16385 whole entry, looked up): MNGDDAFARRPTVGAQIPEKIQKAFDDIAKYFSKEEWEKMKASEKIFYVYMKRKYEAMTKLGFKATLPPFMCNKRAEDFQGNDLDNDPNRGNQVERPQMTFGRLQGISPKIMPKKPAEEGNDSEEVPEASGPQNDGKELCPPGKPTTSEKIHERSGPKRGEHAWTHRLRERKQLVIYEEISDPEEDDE
# Chain of UniProt Q9UMY4 (Q9UMY4 whole entry, looked up): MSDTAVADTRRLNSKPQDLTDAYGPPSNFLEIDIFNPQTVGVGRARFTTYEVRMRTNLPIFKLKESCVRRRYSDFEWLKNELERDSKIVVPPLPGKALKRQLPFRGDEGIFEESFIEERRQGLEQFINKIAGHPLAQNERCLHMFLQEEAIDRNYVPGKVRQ
# Chain of UniProt Q16594 (Q16594 whole entry, looked up): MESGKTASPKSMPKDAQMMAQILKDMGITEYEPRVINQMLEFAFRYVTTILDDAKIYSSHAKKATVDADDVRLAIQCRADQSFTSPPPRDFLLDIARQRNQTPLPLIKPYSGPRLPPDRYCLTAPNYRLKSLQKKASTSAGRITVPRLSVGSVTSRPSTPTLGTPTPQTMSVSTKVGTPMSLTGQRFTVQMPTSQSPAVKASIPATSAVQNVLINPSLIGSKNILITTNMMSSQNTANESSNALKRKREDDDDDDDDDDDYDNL
# Chain of UniProt O00506 (O00506 whole entry, looked up): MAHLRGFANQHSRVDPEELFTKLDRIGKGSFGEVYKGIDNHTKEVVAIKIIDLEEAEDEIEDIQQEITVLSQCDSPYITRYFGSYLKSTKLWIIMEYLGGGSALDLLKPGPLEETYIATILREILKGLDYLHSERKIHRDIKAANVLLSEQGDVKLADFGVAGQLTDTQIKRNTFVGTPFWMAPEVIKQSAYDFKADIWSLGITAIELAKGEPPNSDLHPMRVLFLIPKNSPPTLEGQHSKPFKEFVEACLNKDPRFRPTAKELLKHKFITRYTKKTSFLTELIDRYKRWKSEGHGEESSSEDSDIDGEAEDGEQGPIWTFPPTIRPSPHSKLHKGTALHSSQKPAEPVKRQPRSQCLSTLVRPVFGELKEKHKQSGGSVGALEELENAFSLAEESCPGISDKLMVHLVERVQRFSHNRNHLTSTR
# Chain of UniProt P08579 (P08579 whole entry, looked up): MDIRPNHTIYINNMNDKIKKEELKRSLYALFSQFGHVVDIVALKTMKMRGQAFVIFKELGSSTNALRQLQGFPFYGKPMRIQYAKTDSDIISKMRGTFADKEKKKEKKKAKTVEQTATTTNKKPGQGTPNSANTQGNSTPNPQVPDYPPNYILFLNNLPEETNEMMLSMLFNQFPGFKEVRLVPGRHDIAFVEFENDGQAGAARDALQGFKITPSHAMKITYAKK
# Chain of UniProt Q9Y6I9 (Q9Y6I9 whole entry, looked up): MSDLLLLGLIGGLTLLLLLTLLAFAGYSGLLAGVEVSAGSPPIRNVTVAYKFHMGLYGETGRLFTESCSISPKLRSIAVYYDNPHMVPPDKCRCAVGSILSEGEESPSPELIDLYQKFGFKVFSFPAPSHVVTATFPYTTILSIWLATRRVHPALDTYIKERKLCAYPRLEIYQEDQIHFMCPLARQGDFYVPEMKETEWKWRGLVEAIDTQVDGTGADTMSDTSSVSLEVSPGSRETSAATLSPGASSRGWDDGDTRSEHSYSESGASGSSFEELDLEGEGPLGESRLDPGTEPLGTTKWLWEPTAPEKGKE
# Chain of UniProt Q96CQ1 (Q96CQ1 whole entry, looked up): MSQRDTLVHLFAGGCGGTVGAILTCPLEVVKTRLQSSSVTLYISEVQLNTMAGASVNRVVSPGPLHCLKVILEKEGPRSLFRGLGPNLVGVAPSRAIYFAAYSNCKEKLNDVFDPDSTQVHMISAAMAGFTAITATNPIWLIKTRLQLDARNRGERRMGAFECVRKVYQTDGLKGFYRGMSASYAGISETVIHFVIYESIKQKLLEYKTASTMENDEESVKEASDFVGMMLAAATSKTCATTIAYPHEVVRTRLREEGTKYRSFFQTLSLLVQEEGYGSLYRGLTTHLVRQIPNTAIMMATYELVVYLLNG
# Chain of UniProt O15198 (O15198 whole entry, looked up): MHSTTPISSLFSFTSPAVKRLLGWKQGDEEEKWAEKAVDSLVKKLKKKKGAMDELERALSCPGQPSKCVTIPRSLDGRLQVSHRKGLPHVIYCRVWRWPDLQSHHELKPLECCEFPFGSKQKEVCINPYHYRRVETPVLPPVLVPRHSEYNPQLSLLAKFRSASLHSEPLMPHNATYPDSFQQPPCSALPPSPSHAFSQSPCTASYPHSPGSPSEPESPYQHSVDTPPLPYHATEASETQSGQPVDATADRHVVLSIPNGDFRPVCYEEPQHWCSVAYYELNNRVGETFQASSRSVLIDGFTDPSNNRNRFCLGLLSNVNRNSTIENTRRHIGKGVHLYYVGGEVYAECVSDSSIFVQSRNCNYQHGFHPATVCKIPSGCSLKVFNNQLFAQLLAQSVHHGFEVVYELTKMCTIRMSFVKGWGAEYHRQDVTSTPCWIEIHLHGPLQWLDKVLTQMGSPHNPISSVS
# Chain of UniProt Q96JI7 (Q96JI7 whole entry, looked up): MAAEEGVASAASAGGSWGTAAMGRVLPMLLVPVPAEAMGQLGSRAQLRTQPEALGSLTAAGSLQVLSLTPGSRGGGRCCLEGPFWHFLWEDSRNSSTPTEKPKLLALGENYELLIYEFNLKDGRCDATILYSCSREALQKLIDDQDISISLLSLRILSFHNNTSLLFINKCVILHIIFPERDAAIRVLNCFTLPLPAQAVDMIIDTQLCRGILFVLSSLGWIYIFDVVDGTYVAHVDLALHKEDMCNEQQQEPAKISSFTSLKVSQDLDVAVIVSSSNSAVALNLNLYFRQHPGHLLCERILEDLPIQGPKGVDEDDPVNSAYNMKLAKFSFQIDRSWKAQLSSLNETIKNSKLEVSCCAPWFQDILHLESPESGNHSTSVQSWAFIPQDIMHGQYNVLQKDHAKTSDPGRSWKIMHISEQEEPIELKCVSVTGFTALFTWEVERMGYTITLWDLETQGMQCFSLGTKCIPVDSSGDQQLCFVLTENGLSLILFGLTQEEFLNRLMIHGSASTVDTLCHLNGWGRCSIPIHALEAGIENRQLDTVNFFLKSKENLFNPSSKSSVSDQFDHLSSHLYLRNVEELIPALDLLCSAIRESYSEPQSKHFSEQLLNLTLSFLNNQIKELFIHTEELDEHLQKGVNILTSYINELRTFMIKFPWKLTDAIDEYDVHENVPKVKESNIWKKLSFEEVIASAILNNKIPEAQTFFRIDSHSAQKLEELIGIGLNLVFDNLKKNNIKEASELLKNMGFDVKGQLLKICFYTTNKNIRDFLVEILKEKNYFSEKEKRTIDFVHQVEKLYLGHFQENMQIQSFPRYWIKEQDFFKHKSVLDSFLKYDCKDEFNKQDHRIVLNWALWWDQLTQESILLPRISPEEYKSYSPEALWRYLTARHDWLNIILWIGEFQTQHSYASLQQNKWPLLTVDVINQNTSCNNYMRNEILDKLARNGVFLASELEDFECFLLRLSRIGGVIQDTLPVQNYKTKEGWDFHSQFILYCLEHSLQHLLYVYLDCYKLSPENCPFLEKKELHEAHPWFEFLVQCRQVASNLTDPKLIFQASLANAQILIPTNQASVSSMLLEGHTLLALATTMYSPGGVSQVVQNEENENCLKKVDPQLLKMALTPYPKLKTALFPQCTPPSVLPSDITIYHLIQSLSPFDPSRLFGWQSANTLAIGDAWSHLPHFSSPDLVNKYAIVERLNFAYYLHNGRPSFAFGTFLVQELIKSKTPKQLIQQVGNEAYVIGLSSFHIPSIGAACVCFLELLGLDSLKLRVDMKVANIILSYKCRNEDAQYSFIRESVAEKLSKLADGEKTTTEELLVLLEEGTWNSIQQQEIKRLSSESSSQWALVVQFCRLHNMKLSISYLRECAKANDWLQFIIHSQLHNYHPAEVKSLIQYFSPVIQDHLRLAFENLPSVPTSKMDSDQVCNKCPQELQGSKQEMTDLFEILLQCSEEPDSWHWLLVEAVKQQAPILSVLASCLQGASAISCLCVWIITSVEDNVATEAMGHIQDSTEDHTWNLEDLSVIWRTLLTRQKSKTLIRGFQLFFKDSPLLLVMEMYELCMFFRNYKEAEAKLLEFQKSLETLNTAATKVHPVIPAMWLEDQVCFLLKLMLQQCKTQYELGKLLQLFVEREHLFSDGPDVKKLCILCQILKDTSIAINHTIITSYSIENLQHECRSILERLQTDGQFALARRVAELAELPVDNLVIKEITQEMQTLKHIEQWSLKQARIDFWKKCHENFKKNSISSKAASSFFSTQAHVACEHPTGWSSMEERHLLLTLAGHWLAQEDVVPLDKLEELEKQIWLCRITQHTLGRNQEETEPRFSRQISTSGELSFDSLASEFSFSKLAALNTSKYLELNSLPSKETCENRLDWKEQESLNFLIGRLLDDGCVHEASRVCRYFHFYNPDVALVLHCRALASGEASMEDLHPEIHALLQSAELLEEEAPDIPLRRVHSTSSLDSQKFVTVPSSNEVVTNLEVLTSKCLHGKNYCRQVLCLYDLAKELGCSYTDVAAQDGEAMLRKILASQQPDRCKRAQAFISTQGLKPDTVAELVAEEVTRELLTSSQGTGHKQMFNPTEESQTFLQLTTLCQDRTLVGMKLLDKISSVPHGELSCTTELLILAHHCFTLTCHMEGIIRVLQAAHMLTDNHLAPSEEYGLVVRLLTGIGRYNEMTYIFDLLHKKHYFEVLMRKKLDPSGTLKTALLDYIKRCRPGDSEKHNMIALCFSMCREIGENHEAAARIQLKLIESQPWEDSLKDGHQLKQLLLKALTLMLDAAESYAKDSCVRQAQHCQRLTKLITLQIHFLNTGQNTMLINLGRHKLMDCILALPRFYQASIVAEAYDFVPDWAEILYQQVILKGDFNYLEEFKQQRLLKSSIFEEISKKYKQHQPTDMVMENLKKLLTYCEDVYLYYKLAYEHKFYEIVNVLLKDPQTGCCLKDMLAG
Target,log2 fold change (IRAK-1-4 Inhibitor I),log2 fold change (ibrutinib),log2 fold change [1],log2 fold change (ralimetinib),log2 fold change [2],log2 fold change [3],log2 fold change [4],log2 fold change (pinometostat),log2 fold change [5],log2 fold change [6],log2 fold change [7],log2 fold change [8],log2 fold change [9],log2 fold change [10],log2 fold change (Nexturastat A),log2 fold change (vemurafenib),log2 fold change [11],log2 fold change [12],log2 fold change (givinostat),log2 fold change (barasertib)
SUGP1 (UniProt Q8IWZ8),0.008 (inactive),-0.024 (inactive),-0.08 (inactive),-0.023 (inactive),-0.003 (inactive),-0.127 (inactive),0.061 (inactive),-0.017 (inactive),0.011 (inactive),-0.003 (inactive),-0.006 (inactive),-0.021 (inactive),0.033 (inactive),0.065 (inactive),0.056 (inactive),0.121 (inactive),0.096 (inactive),-0.001 (inactive),0.095 (inactive),0.068 (inactive)
TAF9 (UniProt Q16594),-0.029 (inactive),0.027 (inactive),0.049 (inactive),0.025 (inactive),0.069 (inactive),0.024 (inactive),0.112 (inactive),-0.072 (inactive),0 (inactive),-0.005 (inactive),0.125 (inactive),-0.007 (inactive),-0.092 (inactive),0.018 (inactive),0 (inactive),-0.017 (inactive),-0.097 (inactive),0.02 (inactive),0.019 (inactive),-0.019 (inactive)
SLC25A36 (UniProt Q96CQ1),0.048 (inactive),0.066 (inactive),0.029 (inactive),0.019 (inactive),-0.167 (inactive),-0.03 (inactive),0.007 (inactive),0.01 (inactive),0.108 (inactive),0.012 (inactive),0.044 (inactive),0.008 (inactive),-0.172 (inactive),-0.048 (inactive),0.016 (inactive),-0.297 (active),0.016 (inactive),-0.067 (inactive),0.115 (inactive),-0.011 (inactive)
SSX2 (UniProt Q16385),-0.038 (inactive),-0.004 (inactive),-0.006 (inactive),-0.03 (inactive),0.022 (inactive),-0.044 (inactive),0.123 (inactive),-0.065 (inactive),0.021 (inactive),-1.33 (active),0.021 (inactive),-0.013 (inactive),0.011 (inactive),0.073 (inactive),-0.254 (active),0.046 (inactive),0.035 (inactive),-0.016 (inactive),-0.099 (inactive),0.018 (inactive)
SNRPB2 (UniProt P08579),0.067 (inactive),0.074 (inactive),0.089 (inactive),-0.015 (inactive),0.037 (inactive),0.213 (active),0.037 (inactive),0 (inactive),-0.012 (inactive),0.036 (inactive),-0.016 (inactive),0.007 (inactive),-0.026 (inactive),-0.014 (inactive),-0.015 (inactive),-0.036 (inactive),-0.042 (inactive),-0.048 (inactive),-0.051 (inactive),-0.056 (inactive)
STK25 (UniProt O00506),0.051 (inactive),-0.067 (inactive),0 (inactive),0.015 (inactive),-0.039 (inactive),-0.02 (inactive),0.066 (inactive),0.034 (inactive),-0.015 (inactive),0.08 (inactive),-0.102 (inactive),0.014 (inactive),-0.011 (inactive),0.029 (inactive),-0.006 (inactive),-0.021 (inactive),0.011 (inactive),-0.052 (inactive),0.056 (inactive),0.025 (inactive)
TLK1 (UniProt Q9UKI8),0.027 (inactive),-0.003 (inactive),-0.089 (inactive),0.02 (inactive),-0.032 (inactive),-0.064 (inactive),-0.041 (inactive),-0.041 (inactive),0.019 (inactive),0.218 (active),0.062 (inactive),-0.009 (inactive),0.018 (inactive),0.011 (inactive),0.012 (inactive),0.008 (inactive),0.019 (inactive),-0.053 (inactive),0.078 (inactive),0.079 (inactive)
SNX11 (UniProt Q9Y5W9),0.069 (inactive),0.13 (inactive),-0.062 (inactive),-0.001 (inactive),0.085 (inactive),-0.218 (inactive),0.043 (inactive),-0.067 (inactive),0.134 (inactive),-0.101 (inactive),-0.008 (inactive),0.012 (inactive),-0.003 (inactive),0.043 (inactive),0.014 (inactive),0.043 (inactive),0.025 (inactive),0.022 (inactive),-0.006 (inactive),0.019 (inactive)
SPG11 (UniProt Q96JI7),-0.027 (inactive),0.128 (inactive),-0.065 (inactive),-0.151 (inactive),0.103 (inactive),0.051 (inactive),0.405 (inactive),0.035 (inactive),0.03 (inactive),0.097 (inactive),-0.384 (inactive),0.068 (inactive),-0.063 (inactive),-0.182 (inactive),0.359 (inactive),-0.415 (inactive),-0.008 (inactive),-1.21 (inactive),0.023 (inactive),0.029 (inactive)
STAM2 (UniProt O75886),0.033 (inactive),0.008 (inactive),-0.018 (inactive),0.034 (inactive),0.038 (inactive),-0.131 (inactive),0.018 (inactive),0.014 (inactive),-0.063 (inactive),0.004 (inactive),-0.08 (inactive),-0.032 (inactive),0.034 (inactive),0.069 (inactive),-0.012 (inactive),0.009 (inactive),0.074 (inactive),-0.038 (inactive),0.021 (inactive),0.028 (inactive)
STK39 (UniProt Q9UEW8),0.048 (inactive),-0.006 (inactive),-0.3 (active),0.022 (inactive),-0.09 (inactive),-0.124 (inactive),-0.018 (inactive),-0.02 (inactive),0.013 (inactive),0.007 (inactive),-0.049 (inactive),0.006 (inactive),-0.016 (inactive),0.033 (inactive),0.018 (inactive),0.015 (inactive),0.032 (inactive),0.053 (inactive),0.033 (inactive),0.033 (inactive)
SLC7A6OS (UniProt Q96CW6),0.018 (inactive),-0.027 (inactive),0.046 (inactive),0.134 (inactive),-0.032 (inactive),0.045 (inactive),-0.019 (inactive),0.273 (active),0.014 (inactive),-0.199 (inactive),-0.065 (inactive),-0.033 (inactive),-0.042 (inactive),-0.075 (inactive),-0.031 (inactive),-0.015 (inactive),0.013 (inactive),-0.025 (inactive),0.017 (inactive),0.01 (inactive)
SLC27A4 (UniProt Q6P1M0),-0.042 (inactive),0.022 (inactive),-0.034 (inactive),0.003 (inactive),0.072 (inactive),-0.11 (inactive),-0.044 (inactive),0.039 (inactive),0.047 (inactive),0.104 (inactive),-0.074 (inactive),-0.072 (inactive),0.011 (inactive),-0.096 (inactive),-0.014 (inactive),-0.039 (inactive),-0.031 (inactive),-0.017 (inactive),0.021 (inactive),0.056 (inactive)
TEX264 (UniProt Q9Y6I9),-0.011 (inactive),-0.049 (inactive),-0.022 (inactive),0 (inactive),0.19 (inactive),-0.148 (inactive),-0.035 (inactive),-0.005 (inactive),-0.155 (inactive),0.091 (inactive),0.053 (inactive),-0.016 (inactive),-0.008 (inactive),0.013 (inactive),0.023 (inactive),-0.002 (inactive),-0.049 (inactive),0.014 (inactive),0.317 (inactive),0.032 (inactive)
SNX12 isoform 1 (UniProt Q9UMY4),0.039 (inactive),-0.007 (inactive),-0.069 (inactive),-0.011 (inactive),-0.068 (inactive),-0.09 (inactive),0.03 (inactive),0.032 (inactive),-0.007 (inactive),0 (inactive),-0.021 (inactive),-0.006 (inactive),0.032 (inactive),0.024 (inactive),-0.082 (inactive),0.054 (inactive),0.059 (inactive),0.008 (inactive),0.004 (inactive),0.062 (inactive)
SMAD9 (UniProt O15198),-0.033 (inactive),0.007 (inactive),-0.092 (inactive),-0.087 (inactive),-0.022 (inactive),0.005 (inactive),0.06 (inactive),0.024 (inactive),0.039 (inactive),0.017 (inactive),-0.012 (inactive),0.029 (inactive),0.005 (inactive),0.028 (inactive),0.04 (inactive),0.122 (inactive),0.104 (inactive),-0.032 (inactive),0.108 (inactive),0.054 (inactive)
